# Measured values taken from the antibiotic and cytotoxicity screens of Wong et al. (2023).
# Hit rate of the full screen: of about 39,000 compounds, about 1,500 (3.8%) were called active. The list comes from a sample in which actives are over-represented; it also holds similar structures and randomly drawn compounds.
# Tested on: HSkMC (human skeletal muscle cells)
# Assay: cytotoxicity call (relative viability < 0.9)
# Settings: 10 µM
row,SMILES,cytotoxicity call
1,C[C@H]1CCCCO[C@H](CN(C)C(=O)C2CCCCC2)[C@@H](C)CN([C@@H](C)CO)C(=O)c2cc(NS(=O)(=O)c3cccs3)ccc2O1,inactive
2,C[C@@H]1CCCCO[C@H](CN(C)C(=O)Cc2ccccc2)[C@H](C)CN([C@@H](C)CO)C(=O)c2cc(NC(=O)Nc3ccc(C(F)(F)F)cc3)ccc2O1,active
3,Cc1ccc(S(=O)(=O)Nc2cccc3c2O[C@H](CN(C)C(=O)Nc2cccc4ccccc24)[C@@H](C)CN([C@@H](C)CO)C3=O)cc1,active
4,O=C1Nc2ccc(I)cc2C1=Cc1cc(Br)c(O)c(Br)c1,active
5,CCc1nc2ccc(C(=O)Nc3cc(-c4ccccc4)ccc3OC)cn2c1N(CCN(C)C)CC1CC1,inactive
6,C[C@H](CO)N1C[C@H](C)[C@H](CN(C)C(=O)CCC(F)(F)F)OCCCC[C@H](C)Oc2ccc(NS(=O)(=O)c3ccccc3)cc2C1=O,inactive
7,Cc1ccc(C(=O)N(CCCN)[C@@H](c2oc3cc(Cl)ccc3c(=O)c2Cc2ccccc2)C(C)C)cc1,active
8,C=CC[C@@H](CC(=O)N[C@H](CO)Cc1ccccc1)C(=O)N[C@@H](COC(=O)[C@@H](CC=C)NC(=O)OCC1c2ccccc2-c2ccccc21)Cc1c[nH]c2ccccc12,active
9,Cc1ccc(S(=O)(=O)Nc2ccc3c(c2)C(=O)N([C@@H](C)CO)C[C@@H](C)[C@@H](CN(C)C(=O)c2ccccc2)OCCCC[C@H](C)O3)cc1,inactive
10,C[C@H](CO)N1C[C@H](C)[C@H](CN(C)Cc2ccc(C(F)(F)F)cc2)Oc2ccc(NC(=O)Nc3ccc4c(c3)OCO4)cc2C1=O,inactive
11,Cc1noc(C)c1S(=O)(=O)Nc1ccc2c(c1)C(=O)N([C@@H](C)CO)C[C@@H](C)[C@H](CN(C)C(=O)Nc1ccc(C(F)(F)F)cc1)OCCCC[C@H](C)O2,inactive
12,Oc1cc(O)c2c(c1)OC(c1cc(O)c(O)c(O)c1)C(O)C2c1c(O)cc(O)c2c1OC(c1cc(O)c(O)c(O)c1)C(O)C2c1c(O)cc(O)c2c1OC(c1cc(O)c(O)c(O)c1)C(O)C2 (configuration not stated),inactive
13,C[C@H]1CN([C@@H](C)CO)C(=O)c2cc(NS(=O)(=O)c3ccc(F)cc3)ccc2O[C@H]1CN(C)Cc1ccc(Cl)c(Cl)c1,inactive
14,COc1ccccc1S(=O)(=O)N(C)C[C@@H]1OCc2cn(nn2)CCCC(=O)N([C@@H](C)CO)C[C@@H]1C,inactive
15,Cc1ccc(S(=O)(=O)N(C)C[C@@H]2OCCCC[C@@H](C)Oc3ccc(NS(=O)(=O)c4ccc(F)cc4)cc3C(=O)N([C@H](C)CO)C[C@H]2C)cc1,active
16,C[C@H](CO)N1C[C@H](C)[C@H](CN(C)S(=O)(=O)c2cccs2)Oc2ccc(NS(=O)(=O)c3cccs3)cc2C1=O,inactive
17,C[C@@H]1CN([C@H](C)CO)C(=O)c2cc(NC(=O)Nc3ccccc3)ccc2O[C@@H]1CN(C)C(=O)Nc1ccc(C(F)(F)F)cc1,inactive
18,Cc1noc(C)c1NC(=O)N(C)C[C@@H]1OCCCC[C@@H](C)Oc2ccc(NC(=O)Nc3cccc4ccccc34)cc2C(=O)N([C@H](C)CO)C[C@@H]1C,inactive
19,Cc1ccc2sc(C(=O)O)cc2c1,inactive
20,O=C(O)c1ccc(C(=O)O)nc1,inactive
21,C[C@H]1CCCCO[C@H](CN(C)C(=O)Nc2ccc(F)cc2)[C@@H](C)CN([C@@H](C)CO)C(=O)c2cc(NS(=O)(=O)c3ccc(F)cc3)ccc2O1,inactive
22,C=CC[C@@H](CC(=O)N(CCO)Cc1ccccc1)C(=O)N[C@@H](COC(=O)[C@H](CC=C)Cc1ccc(F)cc1)Cc1c[nH]c2ccccc12,active
23,C[C@@H]1CN([C@H](C)CO)C(=O)CCCn2cc(nn2)CO[C@H]1CN(C)C(=O)Nc1ccnc(N2CCOCC2)c1,inactive

row,SMILES,cytotoxicity call
1,Cc1ccc(S(=O)(=O)Nc2ccc3c(c2)C(=O)N([C@H](C)CO)C[C@@H](C)[C@H](CN(C)Cc2ccc(-c4ccccc4)cc2)O3)cc1,inactive
2,c1ccc(-c2cccs2)cc1,inactive
3,C[C@H]1CN([C@@H](C)CO)C(=O)c2cc(NC(=O)NC3CCCCC3)ccc2O[C@@H]1CN(C)Cc1ccc(-c2ccccc2)cc1,inactive
4,C[C@@H]1CN([C@@H](C)CO)C(=O)Cc2cc(NC(=O)Nc3cccc4ccccc34)ccc2O[C@H]1CN(C)CC1CCCCC1,inactive
5,O=C(c1cnc2ccccc2c1)C1CC1,inactive
6,Cc1ccc(S(=O)(=O)N(C)C[C@@H]2Oc3ccc(NS(=O)(=O)c4cn(C)cn4)cc3CC(=O)N([C@@H](C)CO)C[C@H]2C)cc1,inactive
7,C[C@H](CO)N1C[C@H](C)[C@H](CN(C)S(=O)(=O)c2ccc(F)cc2)Oc2ncc(C#CCN(C)C)cc2C1=O,inactive
8,Cc1noc(C)c1S(=O)(=O)Nc1ccc2c(c1)CC(=O)N([C@@H](C)CO)C[C@H](C)[C@@H](CN(C)Cc1ccc(-c3ccccc3)cc1)O2,inactive
9,C[C@@H]1CCCCO[C@H](CN(C)S(C)(=O)=O)[C@H](C)CN([C@@H](C)CO)C(=O)c2cc(NS(=O)(=O)c3cn(C)cn3)ccc2O1,inactive
10,C[C@@H]1CCCCO[C@@H](CN(C)C(=O)CCC(F)(F)F)[C@@H](C)CN([C@@H](C)CO)C(=O)c2cc(NC(=O)CCC(F)(F)F)ccc2O1,inactive
11,C[C@H](CO)N1C[C@H](C)[C@H](CN(C)S(C)(=O)=O)Oc2ccc(NC(=O)Nc3ccc(C(F)(F)F)cc3)cc2CC1=O,inactive
12,C[C@H]1CN([C@@H](C)CO)C(=O)c2cc(NC(=O)Cc3cn(C)c4ccccc34)ccc2O[C@@H]1CN(C)Cc1ccc(C(=O)Nc2ccccc2N)cc1,active
13,C[C@@H]1CN([C@@H](C)CO)C(=O)Cc2cc(NS(=O)(=O)c3ccc(Cl)cc3)ccc2O[C@H]1CN(C)C(=O)Nc1ccc(C(F)(F)F)cc1,inactive
14,C[C@@H]1CCCCO[C@@H](CN(C)Cc2ccc(Cl)c(Cl)c2)[C@@H](C)CN([C@H](C)CO)C(=O)c2cc(NS(=O)(=O)c3ccc(Cl)cc3)ccc2O1,inactive
15,C[C@@H]1CCCCO[C@@H](CN(C)C(=O)Nc2ccc3c(c2)OCO3)[C@@H](C)CN([C@H](C)CO)C(=O)c2cc(NC(=O)CCCCCC(=O)Nc3ccccc3N)ccc2O1,inactive
16,C[C@H](CO)N1C[C@H](C)[C@H](CN(C)S(=O)(=O)c2ccc(Cl)cc2)Oc2ccc(NC(=O)Nc3ccc(C(F)(F)F)cc3)cc2CC1=O,active
17,O=C(CNc1ccc2c(c1)oc1ccccc12)c1ccc(F)cc1,inactive
18,C[C@H]1CN([C@@H](C)CO)C(=O)Cc2cc(NS(=O)(=O)c3ccccc3)ccc2O[C@@H]1CN(C)Cc1ccc(Oc2ccccc2)cc1,active
19,C[C@@H]1CN([C@H](C)CO)C(=O)c2cc(NC(=O)Nc3ccc(C(F)(F)F)cc3)ccc2O[C@@H]1CN(C)Cc1ccc(C(=O)Nc2ccccc2N)cc1,inactive
20,CC(=O)/C(C)=N/O,inactive
21,CO[C@@H]1CN(C)C(=O)c2cc(NS(=O)(=O)CC(F)(F)F)ccc2OC[C@H](C)N(C(=O)NC(C)C)C[C@H]1C,inactive
22,CCC(=O)Oc1ccc2c(c1)CCC1C2CCC2(C)C1CC(OC(=O)CC)C2OC(=O)CC (configuration not stated),inactive
23,COc1ccccc1S(=O)(=O)N[C@H]1C=C[C@@H](CC(=O)N2CCN(C)CC2)O[C@H]1CO,inactive

row,SMILES,cytotoxicity call
1,C[C@H](CO)N1C[C@H](C)[C@@H](CN(C)C(=O)Cc2ccccn2)Oc2cc(-c3cccc(C(=O)N(C)C)c3)ccc2S1(=O)=O,inactive
2,C[C@@H]1CN([C@@H](C)CO)C(=O)Cc2cc(NC(=O)Nc3ccc(C(F)(F)F)cc3)ccc2O[C@@H]1CN(C)Cc1ccc(Oc2ccccc2)cc1,active
3,C[C@@H]1CN([C@H](C)CO)C(=O)c2cc(NC(=O)c3ccncc3)ccc2O[C@@H]1CN(C)S(=O)(=O)c1cn(C)cn1,inactive
4,C[C@H]1CN([C@@H](C)CO)C(=O)c2cc(NC(=O)c3ccncc3)ccc2O[C@H]1CN(C)Cc1ccncc1,inactive
5,COc1cccc(CNC(=O)c2cc3c(c(-c4cccc(-c5ccc(C#N)cc5)c4)n2)[C@H](CCO)N([S@@](=O)C(C)(C)C)C3)c1,inactive
6,COc1ccc(S(=O)(=O)N(C)C[C@H]2Oc3ccc(NS(=O)(=O)c4cccs4)cc3CC(=O)N([C@H](C)CO)C[C@@H]2C)cc1,inactive
7,C[C@@H]1CCCCO[C@@H](CN(C)Cc2ccccc2)[C@@H](C)CN([C@@H](C)CO)C(=O)c2cc(NC(=O)Nc3cccc4ccccc34)ccc2O1,inactive
8,C[C@@H]1CCCCO[C@H](CN(C)C(=O)Nc2ccc(F)cc2)[C@@H](C)CN([C@H](C)CO)C(=O)c2cc(NC(=O)Nc3ccc4c(c3)OCO4)ccc2O1,inactive
9,C[C@H]1CCCCO[C@H](CN(C)C(=O)Nc2cccc3ccccc23)[C@@H](C)CN([C@@H](C)CO)C(=O)c2cc(NS(=O)(=O)c3cccs3)ccc2O1,inactive
10,C[C@@H]1CN([C@H](C)CO)C(=O)c2cccc(NC(=O)Nc3cccc4ccccc34)c2O[C@@H]1CN(C)C(=O)Nc1ccc(F)cc1,active
11,C[C@@H]1CN([C@H](C)CO)C(=O)c2c(c3ccccc3n2C)-c2ccccc2CO[C@@H]1CN(C)C(=O)Nc1ccc(-c2ccccc2)cc1,inactive
12,C[C@@H]1CCCCO[C@@H](CN(C)S(=O)(=O)c2ccc(F)cc2)[C@@H](C)CN([C@@H](C)CO)C(=O)c2cc(NS(C)(=O)=O)ccc2O1,inactive
13,CC(C)NC(=O)N(C)C[C@H]1Oc2ccc(NC(=O)C3CCCCC3)cc2C(=O)N([C@H](C)CO)C[C@@H]1C,inactive
14,O=C(N[C@H]1CC=CC[C@H](CC(=O)N(CCO)Cc2ccccc2)C(=O)N[C@H](Cc2ccccc2)COC1=O)OCC1c2ccccc2-c2ccccc21,inactive
15,COCC(=O)Nc1ccc2c(c1)OC[C@@H](C)N(C(=O)Cc1ccccn1)C[C@@H](C)[C@@H](OC)CN(C)C2=O,inactive
16,C[C@H]1O[C@@H](OC[C@H]2O[C@@H](O[C@H]3CC[C@]4(C)[C@H]5CCC6=C(CC[C@@]7(C(=O)O[C@@H]8O[C@H](CO)[C@@H](O)[C@H](O)[C@H]8O[C@@H]8O[C@H](CO)[C@@H](O)[C@H](O)[C@H]8O)CCC(C)(C)C[C@@H]67)[C@]5(C)CC[C@H]4C3(C)C)[C@H](O)[C@@H](O)[C@@H]2O)[C@H](O)[C@@H](O)[C@@H]1O,inactive
17,C[C@@H]1CN([C@@H](C)CO)C(=O)c2cc(NC(=O)Nc3ccc(C(F)(F)F)cc3)ccc2O[C@@H]1CN(C)Cc1ccc(Oc2ccccc2)cc1,active
18,CN1C[C@H](O)COC[C@@H]2O[C@@H](CC(=O)N3CCN(c4ccccc4)CC3)CC[C@H]21,inactive
19,COc1ccc2c3c(n(c2c1)C)[C@H](CO)N(C[C@]13CN(C1)C(=O)CN1CCOCC1)C(=O)Nc1ccc(cc1)F,inactive
20,Cc1noc(C)c1NC(=O)N(C)C[C@@H]1OCCCC[C@@H](C)Oc2ccc(NC(=O)Cc3ccccc3)cc2C(=O)N([C@H](C)CO)C[C@H]1C,inactive
21,C[C@H](CO)N1C[C@H](C)[C@H](CN(C)C(=O)Nc2ccc(C(F)(F)F)cc2)Oc2c(NC(=O)Nc3cccc4ccccc34)cccc2C1=O,inactive
